Drawing on PubChem BioAssay (NCATS), this text covers Potency for 13 compounds.

Each structure is given as a SMILES string. Records with an inconclusive call do not appear. The source made the active and inactive calls. Calls follow the shape of the dose curve; as a rule, active = well fitted cell-killing curve with a large enough effect; inconclusive = small, poorly fitted or top-dose-only effect, or effect the other way; inactive = no such curve, though single readings can be large or run the other way.

The nature of experiment [1]: Quantitative High-Throughput drug screen in 47 multiple myeloma cell lines against the NCATS MIPE library collection: KHM11_PLB cell viability assay (AID 1918962). Also: nearly all actives have a fitted effect of over 35% in size. In outline:
(§1)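 Myeloma cell lines, 500 cells per well, exposed to MIPE 4.0 library compounds for 48 h at 37C, 5% CO2. Viability from ATP by CellTiter-Glo luminescence; normalised to DMSO (100%) and media-only (0%) wells.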

Experiment [2] is described as follows: Quantitative High-Throughput drug screen in 47 multiple myeloma cell lines against the NCATS MIPE library collection: INA6_PLB cell viability assay (AID 1918965; also: nearly all actives have a fitted effect of over 55% in size). In a few lines: as §1
A short description of experiment [3]: Quantitative High-Throughput drug screen in 47 multiple myeloma cell lines against the NCATS MIPE library collection: JJN3_DSMZ cell viability assay (AID 1918966; also: nearly all actives have a fitted effect of over 50% in size). In outline: (§2)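 Steps: seed 500 cells per well; pin-transfer MIPE 4.0 library; incubate 48 h at 37C, 5% CO2, humidified; add CellTiter-Glo, 5 min room temperature; read luminescence.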
Experiment [4] is described as follows: Quantitative High-Throughput drug screen in 47 multiple myeloma cell lines against the NCATS MIPE library collection: KMS27_JCRB cell viability assay (AID 1918970). Also: nearly all actives have a fitted effect of over 30% in size. To be noted: KMS27 myeloma cells, CellTiter-Glo ATP viability, 48 h; viability (% of DMSO): at 45.8 µM (top of the series). In outline:
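ATP-based viability (CellTiter-Glo luminescence) is measured in cells treated 48 h with approved and investigational drugs at 37 °C. Controls are DMSO-only wells for full viability and media-only wells for none.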

Experiment [5] is described as follows: Quantitative High-Throughput drug screen in 47 multiple myeloma cell lines against the NCATS MIPE library collection: KMS12BM_JCRB cell viability assay (AID 1918971). Also: nearly all actives have a fitted effect of over 35% in size. In a few lines: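 CellTiter-Glo luminescence (ATP) after 48 h compound exposure, 37C/5% CO2; 500 cells/well; MIPE 4.0 approved/investigational drugs pinned in; DMSO = 100%, media only = 0% viability.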

Experiment [6] can be described thus: Quantitative High-Throughput drug screen in 47 multiple myeloma cell lines against the NCATS MIPE library collection: JIM1_ECACC cell viability assay (AID 1918964). In a few lines:
as §2

Experiment [7] is described as follows: Quantitative High-Throughput drug screen in 47 multiple myeloma cell lines against the NCATS MIPE library collection: H1112_PLB cell viability assay (AID 1918967; also: nearly all actives have a fitted effect of over 30% in size). In outline:
as §2

A short description of experiment [8]: Quantitative High-Throughput drug screen in 47 multiple myeloma cell lines against the NCATS MIPE library collection: Karpas25_ECACC cell viability assay (AID 1918968; also: nearly all actives have a fitted effect of over 35% in size). In a few lines: as §2
A short description of experiment [9]: Quantitative High-Throughput drug screen in 47 multiple myeloma cell lines against the NCATS MIPE library collection: KMS12PE_JCRB cell viability assay (AID 1918972). Also: nearly all actives have a fitted effect of over 30% in size. In outline: as §1
Potency is read from the fitted curve at half-maximal effect.

Take `COc1cc([C@@H]2c3cc4c(cc3[C@@H](O[C@@H]3O[C@@H]5CO[C@@H](C)O[C@@H]5[C@H](O)[C@@H]3O)[C@H]3COC(=O)[C@H]23)OCO4)cc(OC)c1O`: the Potency result in experiment [1] and in experiment [3] was “inactive” in each case. Further, the results for the Potency in experiment [2], in experiment [4] and in experiment [5] were 0.332 µM (active), 0.418 µM (active) and 1.48 µM (active), respectively.

As for `CNC1CCC(N(Cc2cccc(-c3ccncc3)c2)C(=O)c2sc3ccccc3c2Cl)CC1` (stereo not given), the Potency is 8.33 µM (active) in [1]; 14.8 µM (active) in [6]; 7.43 µM (active) in experiment [2]; 18.7 µM (active) in [3]; 14.8 µM (active) in experiment [7]; 9.35 µM (active) in experiment [8]. In addition, the Potency in [4] is 18.7 µM (active); in experiment [5], 18.7 µM (active); in experiment [9] it was 8.33 µM (active).

With `CNC(=O)c1ccc2c(C(=Nc3cccc(CN(C)C)c3)c3ccccc3)c(O)[nH]c2c1`, the Potency in [1] was 1.32 µM (active); in experiment [2], 20.9 µM (active); in [3], 2.64 µM (active); in experiment [7], 14.8 µM (active); in experiment [8], 13.2 µM (active); in experiment [4], 2.35 µM (active). Moreover, in [9], the Potency was 18.7 µM (active). In [5], the Potency result was “inactive”.

As to `Cc1ccc(NC(=O)c2cccc(N(C)C)c2)cc1NC(=O)c1ccc(O)cc1`, the Potency is 13.2 µM (active) in experiment [1]; 16.6 µM (active) in experiment [2]; 23.5 µM (active) in experiment [3]; 0.166 µM (active) in [7]; 0.118 µM (active) in experiment [8]; 1.05 µM (active) in experiment [4]. Further, in [5], the Potency was 7.43 µM (active).

On to `N#Cc1c(N(CC(=O)O)CC(=O)O)sc(C(=O)O)c1CC(=O)O`, for which the Potency entry in [1] was “inactive”. The Potency was 5.9 µM (active) in experiment [6], 14.8 µM (active) in experiment [2] and 18.7 µM (active) in [8].

As for `CCN1CCC(n2cc(CNc3cc(Cl)c4ncc(C#N)c(Nc5ccc(F)c(Cl)c5)c4c3)nn2)CC1`, the Potency in experiment [1] is 16.6 µM (active); in experiment [2], 20.9 µM (active); in experiment [3] it was 20.9 µM (active); in [8] it was 18.7 µM (active); in experiment [5], 9.35 µM (active); in experiment [9], 8.33 µM (active).

As for `NS(=O)(=O)c1ccc(Nc2nc(OCC3CCCCC3)c3[nH]cnc3n2)cc1`, the Potency was 26.4 µM (active) in [1]; 20.9 µM (active) in experiment [6]; 3.32 µM (active) in experiment [2]; 13.2 µM (active) in experiment [8]; 26.4 µM (active) in [5]; 20.9 µM (active) in experiment [9].

With `CCOC(=O)c1c(CSc2ccccc2)n(C)c2cc(Br)c(O)c(CN(C)C)c12`, the Potency result in experiment [1] was “inactive”. For the same compound, the Potency is 16.6 µM (active) in experiment [2]; 11.8 µM (active) in experiment [3]; 6.62 µM (active) in experiment [7]; 16.6 µM (active) in experiment [8]; 26.4 µM (active) in experiment [4]; 18.7 µM (active) in [5].

In the case of `CN(C)CCOc1ccc(C(=C(CCCl)c2ccccc2)c2ccccc2)cc1`, the Potency result in experiment [1], in experiment [6], in experiment [8], in experiment [4] and in [9] was “inactive” in each case. Moreover, the Potency in [2] was 4.18 µM (active); in [3], 23.5 µM (active).

With `NC(=O)c1nnn(Cc2cc(Cl)c(C(=O)c3ccc(Cl)cc3)c(Cl)c2)c1N`, the Potency result in experiment [1] is “inactive”. The Potency in experiment [2] is 14.8 µM (active); in experiment [3], 20.9 µM (active); in experiment [9], 6.62 µM (active).

Take `O=C(O)c1nc(=O)[nH]c(=O)[nH]1`: the Potency result in experiment [1], in experiment [2], in [7], in [8] and in experiment [9] was “inactive” in each case.

As for `CC[C@H](C=C[C@@H](C)[C@H]1CC[C@H]2[C@@H]3CC=C4C[C@@H](O)CC[C@]4(C)[C@@H]3CC[C@]12C)C(C)C`, the Potency result in [1], in [3], in experiment [7], in [8], in experiment [4] and in experiment [5] was “inactive” throughout. Moreover, the Potency entry in experiment [9] is “inactive”. In addition, the Potency in experiment [2] is 1.62 µM (active).

For the compound `N#CC(c1ccc(Cl)cc1)c1c(Cl)cc(-n2ncc(=O)[nH]c2=O)cc1Cl` (stereo not given), the Potency in experiment [1] is 0.372 µM (active); in experiment [6], 20.9 µM (active); in experiment [2] it was 23.5 µM (active); in [3], 16.6 µM (active); in experiment [7], 20.9 µM (active); in [8], 8.33 µM (active). The figures for the Potency in experiment [4], in [5] and in experiment [9] were 5.9 µM (active), 20.9 µM (active) and 13.2 µM (active), respectively.
